Test results published in PubChem BioAssay (NCI).
Compounds without any hit were thinned out: in the full panel of roughly 79,000, 15% have a hit. A number with no mark means an inactive call. Calls of active or inactive are those of the source. Cut-off read from the data, not from the text of the source: active = growth inhibition above about 70%; inactive = the rest.

Key:
[1] = NCI Yeast Anticancer Drug Screen. Data for the rad50 strain (AID 155);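 note: 0% = growth of vehicle-only cultures of the same strain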; settings: S. cerevisiae rad50 strain growth inhibition; at 50.0 µM; hits give high values
Outline: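 Vehicle-treated cultures provide the reference for the growth inhibition reported for compound-exposed, repair-deficient yeast.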

[2] = NCI Yeast Anticancer Drug Screen. Data for the mec2-1 strain (AID 157); settings: S. cerevisiae mec2-1 strain, at 50.0 µM, hits give high values
Outline: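 Compounds were applied to mec2-1 yeast cells. Their growth was then compared with that of vehicle-treated cultures to give growth inhibition.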

[3] = NCI Yeast Anticancer Drug Screen. Data for the sgs1 mgt1 strain (AID 161);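 note: 0% = growth of cultures given vehicle only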; settings: S. cerevisiae sgs1 mgt1 strain, at 50.0 µM, hits give high values
Outline: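 Yeast cells carrying a defined DNA-repair defect were exposed to test compounds. Growth inhibition was measured relative to vehicle-treated controls.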

[4] = NCI Yeast Anticancer Drug Screen. Data for the cln2 rad14 strain (AID 165);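 note: 0% = growth equal to vehicle treated cultures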; settings: S. cerevisiae cln2 rad14 strain, at 50.0 µM, hits give high values
Outline: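 Strain: cln2 rad14 yeast, altered in cell cycle control and DNA damage repair. Read-out: growth inhibition vs vehicle.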

[5] = NCI Yeast Anticancer Drug Screen. Data for the bub3 strain (AID 167); settings: S. cerevisiae bub3 mutant strain, at 50.0 µM, hits give high values
Outline: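 Mutant yeast screening strain plus compound; vehicle-treated cultures serve as the 0% inhibition reference.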

[6] = NCI Yeast Anticancer Drug Screen. Data for the mlh1 rad18 strain (AID 175); settings: S. cerevisiae mlh1 rad18 strain growth inhibition; at 50.0 µM; hits give high values
Outline: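 A repair-deficient yeast strain is exposed to test compound, and growth is scored relative to vehicle-treated controls.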

| Structure (SMILES) | growth inhibition [1] | growth inhibition [2] [%] | growth inhibition [3] | growth inhibition [4] [%] | growth inhibition [5] | growth inhibition [6] [%] |
| --- | --- | --- | --- | --- | --- | --- |
| CC1CC/C(=N\O)CCCCC(=O)O1 (configuration not stated) | -3.45% | -0.35 | 2.15% | -33.4 | 2.9% | 0.85 |
| Nc1ccc(C(C(=O)O)c2ccccc2)cc1 (configuration not stated) | 10.4% | 15.8 | 12.6% | 1.4 | 20.1% | 10.9 |
| CC1=C2C(=CC(C)(CO)C2O)C(O)C(C)(O)C12CC2 (configuration not stated) | 21.1% | -5.15 | -17.1% | 1.95 | -13.9% | -29.8 |
| CC(C)CCOC(=O)c1ccccc1OC(=O)Nc1ccc(Cl)cc1[N+](=O)[O-] | -18.9% | -16.3 | -20.4% | -41.4 | 0.05% | -11.3 |
| CCOC(=O)/C(C#N)=C/c1ccc(O)c(OC)c1 | 30.4% | -8.5 | 4.95% | 14.5 | 12.6% | 23.3 |
| CC1SC2=NC3=C(c4ccccc4C3=O)C(c3ccc(F)cc3)N2C1=O (configuration not stated) | 34.4% | 24.2 | 35.8% | 32 | 47.1% | 22.8 |
| COc1ccc(C(=O)N/N=C/c2cccc3ccccc23)cc1 | -3% | 36.5 | 13% | -23.1 | 43.8% | 33.6 |
| Cc1cn(C)c2c1-c1oncc1CC2 | -4.3% | -14.7 | 5.4% | -7 | -35.3% | 2.3 |
| Clc1ccc(N=Cc2ccccc2Cl)cc1 | 34.8% | 16.1 | 25.2% | -13.7 | 42% | 19.7 |
| CNC(=O)OC(COC)CN1CCN(c2ccccc2C)CC1 (configuration not stated) | -25.8% | -47.8 | -10.6% | -1.25 | -8.3% | -6.5 |
| O=C1CCCCC1C(Nc1ccccc1)c1ccccc1 (configuration not stated) | 2.95% | -6 | -10.7% | 15.8 | -2.6% | 17.1 |
| CCC(C)(C#N)OC(C)=O (configuration not stated) | -3.75% | -26.6 | -8.4% | -6.85 | 4.6% | 8.45 |
| CCNC(=O)OC(C)C(O)c1ccccc1 (configuration not stated) | 0.05% | 11.6 | 33.2% | 6.8 | -19.6% | 29.2 |
| CC(=O)/C(=C/n1c(=S)sc2ccccc21)C(=O)Nc1ccccc1C | -3.75% | 0.9 | 54.4% | 15.9 | 9.2% | 41.6 |
| CCOC(=O)c1cn(C)c2c1C(=O)C(C(=O)OCC)CCN2C(=O)OCC (configuration not stated) | -1.5% | 9.15 | -11.8% | 8.95 | 1% | -19.6 |
| Cc1nc2ccc(I)cc2c(=O)n1-c1ccc(N=Cc2ccc(N(C)C)cc2)cc1 | 4.7% | 9.1 | 14.3% | 4.95 | -2.9% | 10.9 |
| BrCc1ccc(C[P+](c2ccccc2)(c2ccccc2)c2ccccc2)cc1 | 26.3% | 15.3 | 16.2% | 7 | 29.2% | 28.4 |
| CC(=O)[C@H]1CC[C@@H]2[C@]1(C)CC1OC13[C@@]21C=C[C@@]2(CC(=O)CC[C@]32C)C2C(=O)OC(=O)C21 (some centres not stated) | 17.6% | 4.45 | 40.8% | 18.5 | 3.95% | 22.9 |
| CCCCCCCCCc1cc[n+](C2=C([O-])C3=C(C(=O)C2=O)C2c4ccccc4C3c3ccccc32)cc1 | 43.8% | 50.6 | 80.5% (active) | 46 | 53.9% | 60.3 |
| c1ccc(C(c2ccccc2)c2cc(-c3cc(C(c4ccccc4)c4ccccc4)[nH]n3)n[nH]2)cc1 | -9.25% | 21.4 | -7.55% | -28.6 | -11.6% | 6.25 |
| COc1ccc(CCCNC(=O)c2cc(OC)c(OC)cc2CCO)cc1OC | 18.9% | 15.1 | -45.5% | -9.6 | -31.2% | -11.8 |

| Structure (SMILES) | growth inhibition [1] | growth inhibition [2] [%] | growth inhibition [3] | growth inhibition [4] [%] | growth inhibition [5] | growth inhibition [6] [%] |
| --- | --- | --- | --- | --- | --- | --- |
| CC(=O)ON1CCC=NC1 | 19.7% | 10.3 | -20.4% | 8.05 | 3.95% | -6.75 |
| O=C(c1ccccc1)c1ccccc1C(=O)c1ccccc1 | 77% (active) | 25.6 | 54% | -43 | 70.4% (active) | 52 |
| O=[N+]([O-])c1ccc(OP(=O)(O)O)cc1 | -5.9% | 13.3 | -9.85% | 20.2 | 8.95% | -10.2 |
| O=C(NCC1(O)CCCCC1)c1ccccc1 | 3.65% | -14.2 | -5.55% | -8.35 | 3.8% | 1.3 |
| CC1(CN2CCCCC2)COC(c2ccccc2)(c2ccccc2)OC1 | -8.1% | -8.85 | -13.6% | -36.1 | 5.75% | -0.9 |
| Cc1ccc(/C=N/NC(=O)c2ccc(C)cc2)cc1 | -14.9% | -10.2 | -4.5% | -13.7 | -16.2% | -11.9 |
| c1ccc(CCCOCCCc2ccccc2)cc1 | 24.9% | 14.8 | 9.15% | 7.4 | 51.2% | 22.4 |
| Cc1ccc(N=N/C(=N/NC(=O)c2ccccc2)c2ccc(N(CCC#N)CCC#N)cc2C)cc1 | 0.85% | 3.3 | -9.65% | -16.3 | -3.25% | -40 |
| C=COCCC(C(=O)OCC)C(=O)OCC | 13.5% | 26.5 | 17.8% | 4.2 | 40.6% | 13.1 |
| CCNC(=O)NS(=O)(=O)c1ccc(Sc2ccc(C)cc2)nc1 | -11.2% | -7.3 | -1.1% | -20.5 | 7.2% | 0.7 |
| O=C1OCC(O)C(O)C(O)C(O)C1O (configuration not stated) | 36.1% | 27.3 | 26.2% | 21.1 | 38.4% | 39.7 |
| CN=NNc1ccc(C(=O)NC(C)C)cc1 | -3.65% | -2 | -8.2% | -1.15 | -13.7% | -14.7 |
| CC(C)CC1=C(O)c2ccccc2C(=O)C1=O | 11% | -9.7 | -1.45% | -1.6 | 10.4% | -2.4 |
| CC1=CC(C)(C)NC(=S)N1C1CCCCC1 | 9.75% | -6.85 | 6.3% | -5 | 6.55% | 14.6 |
| CC(C)C(N=Cc1ccccc1O)C(=O)O (configuration not stated) | -8.35% | -21.9 | -10.2% | -5.75 | -47.9% | -4.3 |
| CCC1(CCCCCBr)OCCO1 | 13.9% | 12.6 | 19.6% | 10.2 | 14.8% | 7.9 |
| CCCN(CCC)CCCCCCCCN | 29.1% | -13.2 | -3.2% | 12.8 | -7.9% | 16.2 |
| Cc1ccc(C2=C(c3ccc(C)cc3)CS(=O)(=O)C2)cc1 | 22.2% | -5.55 | -0.4% | -6 | -18.8% | -26.1 |
| Cc1cc(C)c2c(c1)C(=O)c1ccccc1C2=O | 42.6% | 47.1 | 47.4% | 38 | 30.9% | 58.8 |
| O=C(O)/C=C(\Br)C(=O)O | 16.1% | -4.1 | -1% | -11.4 | -5.4% | 5.3 |
| Cc1cc(O)c(C(c2cccnc2)c2c(O)cc(C)[nH]c2=O)c(=O)[nH]1 | 1.95% | -14.8 | -40.1% | 11.8 | -30.2% | 30.1 |
